High-throughput results (PubChem BioAssay)
Sm TGR inh: qHTS Assay for the Inhibitors of Schistosoma Mansoni Peroxiredoxins. purified TGR, DTNB reduction, TNB absorbance 405 nm. Schistosoma mansoni thioredoxin glutathione reductase (TGR), Q962Y6. hit rate 3% among 360,000. AID 485364, 2010. Potency, µM (highest dose often 114 µM), most hits filed as inhibitors; note: nearly all actives have a fitted effect of over 60% in size
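TGR 20 nM + NADPH 100 uM (dispensed conc.), cpd preinc 15 min RT; start with NADPH (500 uM addition) then DTNB (15 mM addition). Kinetic TNB absorbance, 405 nm filter. Four-parameter Hill fit across titration.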
Tb PYK inh: qHTS of Trypanosoma Brucei Inhibitors | pyruvate kinase (Trypanosoma brucei), Q57TT1 | Potency, µM (top dose mostly 76.8 µM), actives largely listed as inhibitors | TbPYK enzyme, Kinase-Glo Plus ATP luminescence, 45 min | hit rate 0.12% among 410,000; note: nearly all actives have a fitted effect of over 50% in size
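Luminescence from Kinase-Glo Plus, added after a 45-minute room-temperature reaction, served as the end-point read-out. The enzyme and substrate were preincubated with compound before ADP (130 uM final) initiated turnover. Concentration-effect curves came from normalized qHTS data.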
LmPK inhibitor: qHTS Assay for Inhibitors of Leishmania Mexicana Pyruvate Kinase (LmPK) | AID 1721, 2009 | hit rate 0.37% among 290,000 | Potency, µM (doses to about 57.5 µM), actives largely listed as inhibitors | Q27686 | purified LmPK, Kinase-Glo ATP luminescence, 1 h
Target sequence (Q27686 whole entry, looked up): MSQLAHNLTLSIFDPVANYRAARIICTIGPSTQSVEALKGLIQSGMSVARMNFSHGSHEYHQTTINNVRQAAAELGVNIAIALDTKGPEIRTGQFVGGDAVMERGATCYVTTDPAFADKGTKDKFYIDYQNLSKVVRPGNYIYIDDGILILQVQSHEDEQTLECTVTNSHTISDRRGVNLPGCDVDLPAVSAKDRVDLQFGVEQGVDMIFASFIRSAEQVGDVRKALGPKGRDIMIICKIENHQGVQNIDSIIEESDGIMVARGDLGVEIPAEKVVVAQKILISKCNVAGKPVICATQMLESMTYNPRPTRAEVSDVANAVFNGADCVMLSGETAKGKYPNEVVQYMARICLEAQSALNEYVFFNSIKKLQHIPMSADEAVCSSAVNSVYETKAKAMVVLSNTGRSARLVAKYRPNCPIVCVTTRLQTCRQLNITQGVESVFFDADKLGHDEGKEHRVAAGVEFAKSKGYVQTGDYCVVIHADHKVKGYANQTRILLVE
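qHTS format; LmPK 0.1 nM; substrates PEP 0.5 mM and ADP 0.1 mM. One-hour room-temperature incubation, then coupled luciferase luminescence; 0.5 nM enzyme wells mark activation.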
FBPA Giardia inh: qHTS Assay for Inhibitors of Fructose-1,6-bisphosphate Aldolase from Giardia Lamblia; hit rate 0.71% among 290,000; Potency, µM (highest dose often 59.6 µM), actives largely listed as inhibitors; purified Giardia FBPA; AID 2451, 2010; note: nearly all actives have a fitted effect of over 55% in size
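Giardia FBPA (40 nM reagent) was preincubated 10 min at RT with compound (up to 57.5 uM final), then substrate plus GAPDH/TPI/NAD/arsenate coupling system with diaphorase/resazurin was added; resorufin fluorescence (525/598 nm) was read after 20 min.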
RE007 growth inh: qHTS Assay for Inhibitors of the HIV-1 protein Vpr | S. pombe RE007 Vpr strain, BacTiter-Glo ATP luminescence, 24 h | Potency, µM (titrated, usually from 92.2 µM), hits mostly inhibitors | hit rate 0.21% among 360,000; active = well fitted falling curve with a large enough effect; inconclusive = small, poorly fitted or top-dose-only effect; inactive = no such curve, though single readings can be large or run the other way; note: nearly all actives have a fitted effect of over 50% in size
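Fission yeast strain RE007, carrying one chromosomally integrated HIV-1 vpr copy, was seeded at OD 0.01 in PMG+AL medium with 23 nL pinned compound. After 24 h at 30 °C and 99% humidity, viability was read by BacTiter-Glo luminescence.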
Hits are given with their value; - = inactive; ? = inconclusive; . = no result shown; ! = not active in a repeat; [ ] = remark or other dose. Only some compounds are listed: those with a hit (about 3.3% of all), similar ones and a draw of the others. Unless noted, calls come from the whole dose curve; as a rule, active = well fitted curve in the direction sought with a large enough effect; inconclusive = small, poorly fitted or top-dose-only effect, or another doubt; inactive = no such curve, though single readings can be large; an effect the other way counts as inactive or inconclusive.

SMILES | Sm TGR inh | Tb PYK inh | LmPK inhibitor | FBPA Giardia inh | RE007 growth inh
CC1CCCN(c2ccc(F)cc2N)C1 (stereo unspecified) | - | - | - | - | -
Cc1ccc(S(=O)(=O)Nc2ccc(Cl)cc2)cc1NC(=O)Cn1cnc2c1c(=O)n(C)c(=O)n2C | - | - | - | - | -
O=C(Nc1ccc(OC(=O)c2ccco2)cc1)c1ccco1 | - | - | 14.1µM | - | ?
CCOC(=O)CSc1nc2c(c(-c3ccc(C)o3)c1C#N)CCCC2 | 45µM | - | - | - | -
S=c1[nH]nc([C@@H]2C[C@H]2c2ccccc2)n1-c1ccccc1 | - | 4µM | ? | - | -
COc1cccc(/C=N/NC(=S)Nc2cccc(S(=O)(=O)N(C)C)c2)c1 | - | - | - | - | -
COc1ccc(C(NC(=O)/C=C/c2ccco2)c2ccc(OC)c(OC)c2)cc1 (stereo unspecified) | 25.1µM | - | - | - | -
N/C(=N\OC(=O)c1cc(Br)ccc1Cl)c1ccccn1 | - | - | - | - | -
CC(=O)OCC(=O)Nc1cc(C#N)cc(NC(=O)COC(C)=O)c1Cl | . | - | . | . | .
O=C(/C=C/Sc1ccc(C(F)(F)F)cn1)c1ccccc1 | 89µM | - | - | - | -
CC(=O)c1c(C)oc2ccc(N(C(C)=O)S(=O)(=O)c3ccc(Cl)c([N+](=O)[O-])c3)cc12 | 2.24µM | - | - | - | -
CC(CCc1ccco1)N(C)S(=O)(=O)c1csc(C(N)=O)c1 (stereo unspecified) | - | - | - | . | -
COc1ccc(-c2nc(S(=O)(=O)c3ccc(Cl)cc3)c(N3CCCCCC3)o2)cc1 | 22.4µM | - | . | . | .
CCOC(=O)c1ccc(-n2c(CCC(=O)O)ccc2-c2cccs2)cc1 | 5.62µM | ? | - | ? | ?
CCC(=NCc1ccco1)c1c(O)n(C)c(=O)n(C)c1=O | 25µM | - | - | - | -
CC(C)CC(NP(=O)(O)O[C@@H]1O[C@@H](C)[C@H](O)[C@@H](O)[C@H]1O)C(=O)NC(Cc1c[nH]c2ccccc12)C(=O)O (stereo partly specified) | . | . | . | - | .
COc1cccc(-c2nc(CS(=O)(=O)CC(=O)NCCCOC(C)C)c(C)o2)c1 | ? | - | - | . | -
CCCC1NC(C(=O)O)Cc2c1[nH]c1ccccc21 (stereo unspecified) | 45µM | - | - | - | -
CCCCC(=O)Nc1nnn(CCC)n1 | - | - | - | - | -
Cc1ccc(-n2c(CCC(=O)O)ccc2-c2cccs2)cc1C | 10µM | ? | - | - | -
O=C(NCCN1CCOCC1)c1cc(-c2ccc(Cl)cc2Cl)on1 | - | - | - | - | -
Cc1ccc(C(=O)c2coc3cc([N+](=O)[O-])c(O)c([N+](=O)[O-])c23)cc1 | 50.1µM | - | - | ? | -
Cc1nc2ccccc2n2c(O)c(CC(=O)O)cc12 | 35.5µM | - | - | - | -
CN(C)c1ccc(/C=N/NC(=O)c2ccccn2)cc1 | - | ? | 13µM | - | -
CCN(CC)C(=O)Cn1cc(C(=O)C(=O)NCc2ccco2)c2ccccc21 | 39.8µM | - | - | - | -
SMILES | Sm TGR inh | Tb PYK inh | LmPK inhibitor | FBPA Giardia inh | RE007 growth inh
Cc1nc2cc(Cl)c(Cl)cc2n1CCCO | - | - | - | - | -
O=C(COC(=O)c1ccc(NS(=O)(=O)c2cccs2)cc1)NCc1ccco1 | 11µM | - | - | - | -
O=C(NCc1ccccn1)c1ccco1 | 50µM | - | - | - | -
CCOP(=O)(OCC)/C(C#N)=C(\O)c1ccc(OC)cc1 | - | - | - | - | -
CN(C)CC(=O)Nc1ccc2cn[nH]c2c1 | - | - | - | - | -
COc1ccc2c(CSc3nnc(-c4cccnc4)n3-c3ccccc3F)cc(=O)oc2c1 | - | - | - | - | -
O=C(NC(=S)Nc1cccc2cc(O)ccc12)c1ccccc1Br | 35µM | - | - | . | -
O=C1NC(c2cccc3ccccc23)Nc2ccccc21 (stereo unspecified) | . | - | . | . | ?
O=C(O)CCCCCNS(=O)(=O)/C=C/c1ccccc1 | . | - | - | - | -
Oc1cccc(C=NCc2ccccc2)c1O | 50µM | - | - | 7.1µM | -
Cc1ccc(C(=O)Nc2ccc3c(c2)OCO3)cc1NC(=O)c1ccco1 | - | - | - | - | -
Cc1ccc(CS(=O)(=O)c2ncc(Cl)c(C(=O)Nc3nnc(C(C)C)s3)n2)cc1 | 17.8µM | - | - | - | -
CCCCCC1=C2CNC(CC(C)C)(C(=O)OC)C=C2C(C)C1=O (stereo unspecified) | . | . | . | - | .
COc1ccc(-n2c(-c3ccc(C)cc3)n[nH]c2=S)cc1 | - | ? | ? | - | -
COc1ccccc1NC(=O)C1CCC(CNS(=O)(=O)c2ccc3c(c2)CC(C)N3C(C)=O)CC1 (stereo unspecified) | - | - | . | . | .
CCn1c(SCc2cccnc2)nc2c1c(=O)n(C)c(=O)n2C | - | - | - | - | -
CCOc1ncccc1C(=O)OCCN1C(=O)c2ccccc2C1=O | - | - | - | - | -
CCOC(=O)Cc1csc(NC(=O)CCC(=O)O)n1 | - | - | - | - | -
Cc1nc2ccc(Br)cn2c1NC(C)(C)C | - | - | - | - | -
COc1cc(C(C2C(=O)CC(C)(C)CC2=O)C2C(=O)CC(C)(C)CC2=O)cc(OC)c1OC | 25µM | ? | - | - | -
COc1ccc(N2C(=O)NC(=O)/C(=C\c3ccccc3[N+](=O)[O-])C2=O)cc1 | 16µM | ? | - | - | -
CC(OC(=O)/C=C/c1ccc2ccccc2n1)C(=O)N(C)c1ccccc1 (stereo unspecified) | - | - | . | . | -
Cc1cc(C)n(CCc2nc(-c3cccs3)cs2)n1 | - | - | - | - | -
CCC1(C)Cc2c(sc3nc(SCC(=O)O)[nH]c(=O)c23)CO1 (stereo unspecified) | - | ? | 18µM | - | -
CCOc1ccc(-c2c(C(=O)N/N=C/c3cccc(Br)c3)nnn2-c2nonc2N)cc1 | - | - | - | . | -
COc1ccc(-n2nc(C(=O)NCC(=O)NCCCN3CC(C)CC(C)C3)c3ccccc3c2=O)cc1 (stereo unspecified) | - | - | - | - | -
[O-][n+]1cccc2c(Br)cc(Br)c(O)c21 | 7.9µM | - | -[11.5 µM] | ? | ?
Cn1cccc1Cc1nnc(SCC(=O)NCc2ccco2)n1-c1ccc(F)cc1 | 45µM | - | - | - | -
